# Measured values: the supplement of paper PMC3334620
# In all, about 33,000 sequences were measured (“E-score (-0.5 to 0.5)”: median about -0.041, highest 2% from about 0.37 on). Shown is part of a subset that was picked to be rich in the highest values.
# Target: T1, Ecm22 (UniProt Q05958)
# T1 sequence: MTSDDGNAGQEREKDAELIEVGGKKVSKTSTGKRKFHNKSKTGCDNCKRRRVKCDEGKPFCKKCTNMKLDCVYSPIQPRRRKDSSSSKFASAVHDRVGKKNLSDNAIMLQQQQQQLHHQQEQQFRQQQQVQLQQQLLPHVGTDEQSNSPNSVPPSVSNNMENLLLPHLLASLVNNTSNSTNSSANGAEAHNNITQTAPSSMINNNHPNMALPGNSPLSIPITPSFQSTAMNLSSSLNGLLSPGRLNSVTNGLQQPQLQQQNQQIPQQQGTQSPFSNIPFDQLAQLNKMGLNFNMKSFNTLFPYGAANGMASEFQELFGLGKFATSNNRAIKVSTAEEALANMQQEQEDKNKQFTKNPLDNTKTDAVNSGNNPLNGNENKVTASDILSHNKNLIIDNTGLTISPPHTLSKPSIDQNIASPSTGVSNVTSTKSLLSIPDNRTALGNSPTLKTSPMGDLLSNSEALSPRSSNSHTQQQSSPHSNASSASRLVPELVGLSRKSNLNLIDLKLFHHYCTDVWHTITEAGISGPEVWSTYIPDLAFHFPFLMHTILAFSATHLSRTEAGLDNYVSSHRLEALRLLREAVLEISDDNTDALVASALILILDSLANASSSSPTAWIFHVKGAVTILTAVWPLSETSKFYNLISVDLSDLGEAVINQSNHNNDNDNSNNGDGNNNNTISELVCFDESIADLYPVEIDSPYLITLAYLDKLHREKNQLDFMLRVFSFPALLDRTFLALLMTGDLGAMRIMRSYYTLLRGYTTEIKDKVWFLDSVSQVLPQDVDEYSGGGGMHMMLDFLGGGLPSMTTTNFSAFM
# Test: PBM E-score (8-mer binding enrichment) (E-score (-0.5 to 0.5)); higher = stronger / more preferred TF binding
# Settings: protein concentration: 200 nM; construct: GST-full length
# Experimental: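 Universal 'all 10-mer' protein binding microarrays (Agilent AMADID 015681) probed with GST-tagged S. cerevisiae TFs (full-length or DBD) made by in vitro transcription/translation (PURExpress), about 100-200 nM. Bound TF was detected with fluorescent anti-GST. Each ungapped 8-mer (which stands for itself and its reverse complement) is scored by the PBM enrichment score (E-score), a modified Wilcoxon-Mann-Whitney statistic from -0.5 to +0.5, computed with the Universal PBM Analysis Suite. Scale: above 0.35 generally sequence-specific binding.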
row,Sequence,PBM E-score
1,ATTACGAG,0.38
2,TCTGGGAA,0.00899
3,CGACGAGA,0.08
4,CACGTTAC,-0.046
5,GCGTACCC,0.229
6,CCCGTATA,0.471
7,CAAGCCGA,0.0727
8,CGAACGAG,0.428
9,CTCGTAAA,0.475
10,ACGAGGGC,0.374
11,AGTGTACA,-0.0734
12,CCCCGAAC,-0.0375
13,AATTCGTA,0.441
14,AATTCAGA,-0.0476
15,GGCATTAC,-0.132
16,GAATACTA,0.141
17,CAGTACAA,-0.0343
18,ATCGGTCG,0.211
19,GCCCTATA,-0.00087
20,ACACGGGA,0.0892
21,TTAGGGAA,-0.0515
22,GTAGGTCA,-0.0922
23,CTCTCGTA,0.457
24,CACGACCC,-0.0107
25,ACTCAACC,-0.0151

row,Sequence,PBM E-score
1,ACGAAGCA,0.378
2,AAACGAAG,0.457
3,AGTAAACC,-0.0723
4,AACGACAG,0.412
5,ATACGGCA,0.404
6,CCACAAGA,-0.185
7,CGTGTTCA,0.0358
8,TCGCACGA,0.183
9,ATATGGAT,0.133
10,GATCGTAC,0.454
11,ACGGAGCC,-0.084
12,GCCGTTGA,-0.138
13,GTATCGAC,0.165
14,ACGCTGGA,0.126
15,CGTTTAGA,0.446
16,GCCTGCGC,-0.272
17,ACGACGTG,0.372
18,GTAACGAA,0.306
19,CGATCGAA,0.164
20,GCCGTATA,0.463
21,AACGACCC,0.386
22,GCTTCCGA,0.0694
23,CCCCCGAG,-0.231
24,CACTCGTC,0.0448
25,GCTACGAC,0.426

row,Sequence,PBM E-score
1,CCTACAGC,-0.318
2,ATCCGTGC,-0.0378
3,CCGGTCTA,-0.0788
4,ACGAACGA,0.447
5,AGTTCCGC,0.09
6,CACGAATA,0.117
7,GACAGGCA,-0.0606
8,CGTGGCGC,0.0496
9,CAGGAACG,0.463
10,AACATCAA,0.0313
11,ATCGTTAA,0.403
12,GGAAACGA,0.426
13,ACGTTCCG,0.259
14,GCGCGACC,0.173
15,CGGGTCGC,0.187
16,ATGGGCCC,-0.157
17,AGTTCGTA,0.449
18,CGTACCCC,0.453
19,ATTCGTCC,0.0925
20,CGGGAATA,0.0624
21,AAAGCTCT,-0.258
22,CCACGATA,0.0166
23,TCGTTCCA,0.475
24,GGGAACCA,-0.215
25,GACACCCA,-0.171

row,Sequence,PBM E-score
1,CGATAGCG,0.128
2,AGGGAACC,0.00984
3,CCGGTACA,0.0868
4,AGGTCGTG,-0.13
5,CACGAGTG,0.106
6,GGAGCGAC,0.339
7,ATCAGGTC,0.113
8,ACGGTCAA,0.297
9,CGATACGA,0.454
10,ATATACCA,0.0649
11,GTCCGAGA,0.253
12,CCGCGCTA,0.0135
13,CGTACAAC,0.434
14,CCGGTTAA,0.132
15,GCACCGTA,0.371
16,CCGAGCCC,0.0573
17,GTACGGTA,0.385
18,CGTTTATA,0.426
19,CGGATACC,0.0623
20,CAGTCTAA,0.0425
21,ACCCGAAA,0.14
22,GTTTACGA,0.46
23,CATGGCGC,-0.137
24,ACTTCGTC,0.00917
25,AACGAGTC,0.419

row,Sequence,PBM E-score
1,GGTATAGA,-0.0121
2,GCGTATAC,0.406
3,GATACGTA,0.253
4,GAACGGGA,0.327
5,CGGAAACG,0.269
6,CGTTTATC,0.42
7,AGGAGCCT,-0.308
8,CCCGAAGC,-0.0995
9,CAGGTACA,-0.23
10,AATTCAGT,-0.189
11,AGCAACAT,-0.112
12,GCGTACTA,0.152
13,ACGACCAC,0.35
14,TCCCCGGA,0.00406
15,CCTACGGA,-0.34
16,CGTACCGC,0.47
17,CGCTACGC,0.138
18,GGGGACCA,-0.259
19,ACCCCAGT,-0.0793
20,TCAGTCGA,0.0318
21,CCTCGTCG,0.218
22,AATACGGT,0.21
23,CATCGTTC,0.428
24,AGATACGC,0.196
25,CCCTCGGA,0.211

row,Sequence,PBM E-score
1,CTAGACAG,-0.189
2,ACCGTTTC,0.187
3,AGCCTGGC,-0.142
4,AACCGTTA,0.0731
5,ATCACTAA,-0.0903
6,ATCATACA,0.0909
7,GCTCTAAA,-0.144
8,ATACGACA,0.469
9,CCGGCCGA,-0.113
10,CGTACCCA,0.406
11,AATTACGA,0.361
12,CACAGAAC,0.00026
13,AGTTCCAG,-0.172
14,CAAGCGGG,-0.0323
15,TAGTACAA,0.0161
16,CTCCCGTC,0.121
17,TAATCCTA,0.00777
18,ACGCCGTG,-0.146
19,CCCATTAG,-0.248
20,AACCCGGC,0.11
21,AAGCGAAT,0.277
22,ACGATCGT,0.43
23,CACCGGAC,0.112
24,ACGGGTCG,0.267
25,CTACGACA,0.347

row,Sequence,PBM E-score
1,GAACTCCC,0.178
2,AGCAATTA,-0.107
3,CGAACGCA,0.242
4,CCTCGTAA,0.446
5,GAAGGTTA,-0.016
6,TACGTAGA,0.133
7,TGCGTACA,0.283
8,ACGAGTCA,0.219
9,GTATCGTA,0.421
10,GCACGGGA,0.0895
11,AAAGAGTT,-0.264
12,CTGCACTC,-0.104
13,GAGTACGC,-0.0338
14,ACGCAACG,0.308
15,GTTTCGTA,0.44
16,ATAGGAGC,-0.162
17,CTCTCGTC,0.0625
18,AAATAGCT,-0.0997
19,AGTAAAGA,-0.225
20,CGGTACGA,0.492
21,TGGCGTAA,0.0429
22,CTTGTGAA,-0.226
